# A selection: hits, their analogues and other compounds. The true share with any hit is near 1.8%.
# GALR2 ag – GALR2 receptor agonists, primary screen, cell-based | Galanin receptor type 2 (Homo sapiens), O43603 | GALR2-expressing cells, agonist activation read-out | activation, % (test concentration not listed) | actives 0.48% (n = 140,000); in the data active = activation above about 5%, passing the limit was not always enough;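 also: 0% = vehicle buffer wells and 100% = reference agonist at full effect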
# Target sequence (O43603 whole entry, looked up): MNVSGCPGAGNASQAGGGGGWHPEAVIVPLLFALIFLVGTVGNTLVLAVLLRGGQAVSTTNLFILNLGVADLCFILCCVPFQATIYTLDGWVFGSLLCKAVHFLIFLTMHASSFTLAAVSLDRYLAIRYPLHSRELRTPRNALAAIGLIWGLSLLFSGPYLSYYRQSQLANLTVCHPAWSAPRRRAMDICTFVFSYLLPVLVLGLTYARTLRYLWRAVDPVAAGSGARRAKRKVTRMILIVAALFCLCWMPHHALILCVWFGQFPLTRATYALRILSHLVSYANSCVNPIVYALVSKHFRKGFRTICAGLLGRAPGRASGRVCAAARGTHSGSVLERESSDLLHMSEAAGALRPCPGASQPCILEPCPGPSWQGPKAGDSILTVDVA
# MRP resist rev – reversal of MRP1-mediated doxorubicin resistance, primary screen, H69AR cells, doxorubicin co-treatment. H69AR cells + 2 uM doxorubicin, CellTiter-Glo, 72 h. differential viability (reversal), % at 10 µM. actives 0.04% (n = 85,000). AID 602, 2007;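 active = viability drop by adding the cancer drug above about 55%, with treated viability meeting a 40% cutoff, limit read from the data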;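 also: viability without doxorubicin minus viability with 2 µM doxorubicin for each compound; larger differential means the compound sensitizes cells more to doxorubicin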
# S1P2 agonist – S1P2 receptor agonists, primary screen, cell-based; AID 729, 2007; actives 0.46% (n = 97,000); activation, % at 4.5 µM; S1P2-expressing cell line, agonist reporter read-out; Sphingosine 1-phosphate receptor 2 (Homo sapiens), O95136; in the data active = activation above about 16%;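 also: 0% = vehicle low control and 100% = maximal reference agonist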
# GALR2 blocker – GALR2 antagonists in receptor-expressing cells, primary screen; antagonist mode; AID 828, 2007; Galanin receptor type 2 (Homo sapiens), O43603; inhibition, % at 4 µM; actives 0.39% (n = 140,000); in the data active = inhibition above about 27%;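 also: cells stimulated with galanin 1-16 at roughly its EC80; 0% = agonist challenge control and 100% = basal control without agonist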
# S1P2 antag – human S1P2 receptor antagonists, primary screen, cell-based | Sphingosine 1-phosphate receptor 2 (Homo sapiens), O95136 | cell-based S1P2 antagonist assay, inhibition at 5 uM | inhibition, % at 5 µM | actives 0.21% (n = 97,000); in the data active = inhibition above about 45%;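 also: CRE beta-lactamase reporter cells expressing human S1P2 stimulated with S1P; 0% = agonist at EC80 alone and 100% = agonist plus reference antagonist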
# MRP1 act – H69AR viability gain despite doxorubicin, primary screen, MRP-1 activator project, H69AR cells, CellTiter-Glo; viability increase, % at 10 µM; actives 0.61% (n = 140,000); viability rescue; AID 799, 2007;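 active = viability gain under doxorubicin at or above a set limit, the compound median plus 3 SD, cut at about 4.7% in these data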;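 also: MRP-1 overexpressing cells given doxorubicin 25 µM after compound pretreatment; 18-22 h compound pretreatment then 72 h with doxorubicin before readout; 0% = doxorubicin-only wells and 100% = vehicle-treated cells without doxorubicin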
# * hit, by the source's call; / = no result shown.
SMILES,GALR2 ag,MRP resist rev,S1P2 agonist,GALR2 blocker,S1P2 antag,MRP1 act
O=C(NC1=NCCS1)C1CC2CCC1C2 (stereo not given),-2,-31,18*,9,14,-1
Nc1ccc(-c2nc3ccc(-c4nc5ccccc5o4)cc3[nH]2)cc1,6.4*,/,1,8,-15,-6
CN(Cc1ccccc1)c1ncnc2c1cnn2-c1ccccc1,1,2,-1,-2,-2,5.3*
Cc1cc(-c2nnc(SCC(=O)NC3CCCC3)o2)no1,-1,-1,70*,1,15,1
Cc1ccc(C)c(NC(=O)C2CCCN2/C=C/C(=O)C(F)(F)F)c1 (stereo not given),0,/,/,-1,/,1
O=C(CCn1c(SCC(=O)NCc2ccco2)nc2ccccc2c1=O)NCCc1ccccc1,-1,14,0,-6,15,-1
CCOC(=O)c1ccc(CNCc2ccccc2)cc1,-2,/,/,13,/,-2
O=c1c2c3c(sc2n2cnnc2n1Cc1ccccc1)CN(Cc1ccccc1)CC3,-1,64*,-4,-3,-3,/
COc1ccc(/C=N/NC(=O)c2nc(-c3ccccc3)cc(-c3ccccc3)n2)cc1OC,-3,/,-12,0,29,-5
CCN(CC)C(=O)CSc1ccccc1N,-1,-26,-11,4,2,-3
CCCOc1ccc(Cn2c(=O)oc3ccc(C)cc32)cc1OC,0,/,29*,4,9,0
CCOC(=O)c1c(-c2cccs2)csc1NC(=O)CSc1ncn[nH]1,-2,-2,-2,-10,-23,6.0*
Cc1ccc(C)n1-c1sc2c(c1C#N)CCC(C)C2 (stereo not given),-2,/,0,-11,-28,-2
N#Cc1nc(COc2cccc(Cl)c2)oc1N1CCCC1,-2,11,-4,-5,24,-2
COc1cc(O)oc1C=Nc1ccc(C(F)(F)F)cc1,0,/,-4,-6,13,1
COCCn1c(CNc2ccc(F)cc2)nnc1SCC(=O)Nc1ccc(OC)cc1OC,-2,3,0,-10,5,-3
Cn1c(=O)c2c(SCc3ccccn3)nc(-c3ccccc3)nc2n(C)c1=O,-1,/,-1,2,4,/
O=C(COc1ccc(/C=N/NC(=O)C(=O)N2CCCCCC2)cc1)Nc1ccccc1Cl,0,/,/,1,/,0
Cc1cc(NC(=O)CSc2nc(-c3ccccc3)c(C#N)c(=O)[nH]2)no1,-1,4,0,-2,-4,9.1*
Cc1cc(=O)[nH]c(N/N=C/c2sccc2C)n1,-2,/,/,-1,/,-4
CCCc1nc(N)c(C#N)c(N)c1C#N,-1,8,17*,-4,-37,-1
CCCCCCNc1cc2n(c(=O)n1)CCc1cc(OC)c(OC)cc1-2,-1,7,30*,-10,-48,-2
COc1ccc(-n2nc(C(=O)NCc3ccco3)c3c4ccccc4n(C)c3c2=O)cc1,-1,-6,/,12,/,-3
Cn1c(=O)[nH]c(=O)c2[nH]c(CN3CCN(C(=O)c4ccco4)CC3)nc21,-2,4,-1,-4,-11,-1
CC1=CCC2C(=O)N(c3ccc(C(=O)N4CCCCCC4)cc3)C(=O)C2C1 (stereo not given),-3,-2,-3,-8,0,-1
SMILES,GALR2 ag,MRP resist rev,S1P2 agonist,GALR2 blocker,S1P2 antag,MRP1 act
N#Cc1c(N)c(C#N)c(-c2ccc3c(c2)OCO3)c2c1CCCC2,/,12,/,/,/,-3
C=CCNC(=S)NNC(=O)COc1ccc(Br)cc1,0,/,/,1,/,6.4*
N#Cc1c(-c2ccccc2)nc(SCC(=O)Nc2ccccc2F)[nH]c1=O,0,/,/,15,/,9.8*
O=C1NC2(NN1c1ccccc1)C1CC3CC(C1)CC2C3 (stereo not given),-2,7,-3,-4,10,-2
Cc1c(C(=O)Nc2ccc(OC(F)(F)F)cc2)sc2nc3n(c(=O)c12)CCC3,-1,/,-4,15,58*,-2
NNC(=O)CN1C(c2cccc(Cl)c2)=Nc2ccc(Br)cc2C1c1ccccc1 (stereo not given),-1,/,-3,6,1,1
O=C(Nc1ccc(C2CC2(Cl)Cl)cc1)c1ccccc1Br (stereo not given),-2,/,/,4,/,11*
Cc1ccc2nc(SCc3cn4cccnc4n3)[nH]c2c1,-1,/,/,4,/,-1
O=C1CC(C2CCCO2)C(=O)N1Cc1ccccc1 (stereo not given),0,-8,-1,-9,-4,-2
CCCCCCN1CC(O)=C(c2nc3ccccc3[nH]2)C1=N,7.2*,5,/,26,/,-3
O=C(CSc1n[nH]c(-c2ccccc2)n1)c1ccccc1,-2,4,-3,-2,-10,-2
CCOC(=O)c1nnc(-c2ccc(C)cc2)nc1Oc1ccccc1Cl,-2,/,-2,10,0,0
O=C(COc1cccnc1[N+](=O)[O-])Nc1ccc2c(c1)OC(F)(F)O2,0,/,/,7,/,5.5*
Cc1ccc(NC(=S)NCCc2ccc(S(N)(=O)=O)cc2)c(C)c1,0,/,102*,-5,13,/
O=C(O)CCCC(=O)N1CCN(c2nc(-c3ccccc3)c3ccccc3n2)CC1,-1,-2,38*,13,-6,-2
CCOCCSc1nc2c(c(-c3cccs3)c1C#N)CC/C2=C/c1cccs1,5.1*,/,/,-3,/,1
CC(C)CCNC(=O)CN(CC1CCCO1)C(=O)CCC(=O)Nc1ccccn1 (stereo not given),-2,9,-5,4,24,-2
O=C(O)CCCC(=O)N1CCN(c2cccc(Cl)c2)CC1,-1,7,-1,-2,-3,0
O=C(CCN1C(=O)/C(=C/c2ccc(F)cc2)SC1=S)NNC(=O)c1cccnc1,1,/,/,-16,/,4
COc1ccc(OC)c(C(=O)CSc2nc3cccnc3n2C)c1,-3,-1,32*,8,-15,0
CC(C)(C)c1nc(N2CCN(C(=O)c3ccco3)CC2)c2nnn(Cc3ccccc3)c2n1,0,-17,1,-12,18,3
O=C1CC(NCCC2=CCCCC2)C(=O)N1c1cccc(Cl)c1Cl (stereo not given),-2,/,-8,-3,2,-3
COc1ccccc1C(=O)Nc1nc(-c2ccc(S(=O)(=O)N3CCOCC3)cc2)cs1,2,-11,-7,25,77*,1
CCc1ccc(NC(=O)N(Cc2ccco2)C(C)c2cccs2)cc1 (stereo not given),-2,1,41*,6,9,1
COc1cccc(-n2c(SCC(=O)NCc3cccs3)nc3ccccc3c2=O)c1,-1,/,/,7,/,-2
CCC(C)(C)n1nnnc1C(c1cc2cc(C)cc(C)c2[nH]c1=O)N1CCN(Cc2ccc3c(c2)OCO3)CC1 (stereo not given),-2,3,-6,3,0,-1
N#CCCN(C(=O)COc1ccc(Cl)cc1Cl)c1ccccc1,-1,/,/,-6,/,0
O=C(COC(=O)c1cc(-c2cccs2)nn1-c1ccccc1)Nc1ccc(F)c([N+](=O)[O-])c1,-1,/,/,-8,/,-3

# Screens as filed in PubChem.
